Inconclusive results are not listed. The source made the active and inactive calls.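 The calls were made as follows, unless noted: active = inhibition above the screen-wide mean plus 3 SD, about 51%; inactive = the rest.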 Peptide text beside a SMILES is read from it. * marks the point of attachment. Boc = CC(C)(C)OC(=O)*
Tests used:
[1] = rapamycin-like changes in RPL19A-GFP expression – cell-based, S. cerevisiae, multiplex flow cytometry, primary screen (AID 1862; in the data active = percent of DMSO control GFP below about 86%;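 also: lower values mimic rapamycin by blocking the RPL19A rise seen in DMSO cells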); details: S. cerevisiae RPL19A-GFP strain, flow cytometry fluorescence, 3 h; at 10 µM; stronger effect = lower value
[2] = TOR pathway GLN3 branch reporter MEP2-GFP changes – S. cerevisiae, multiplex flow cytometry, primary screen (AID 1867;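 active = GFP response, as percent of the DMSO control, above the screen-wide mean plus 3 SD, about 139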;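 also: median GFP channel fluorescence of barcode-gated MEP2-GFP cells measured by flow cytometry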); details: S. cerevisiae MEP2-GFP strain, 3 h, at 10 µM, stronger effect = higher value, 100% means same as DMSO wells
[3] = TOR pathway RTG branch CIT2 reporter changes – S. cerevisiae, GFP fusion, multiplex flow cytometry, primary screen (AID 1870;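 active = percent response above a set limit, the screen-wide mean plus 3 SD, cut at about 130% in these data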;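 also: barcoded CIT2-GFP strain pooled with four other GFP strains with rapamycin as positive control; median GFP fluorescence per well over plate mean of DMSO wells so 100% = DMSO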); details: S. cerevisiae CIT2-GFP expression, 3 h, at 10 µM, stronger effect = higher value
[4] = TOR pathway LAP4-GFP level changes – S. cerevisiae, multiplex flow cytometry, primary screen (AID 1873;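 active = GFP signal, as percent of the solvent control, above the screen mean plus 3 SD, about 149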); details: S. cerevisiae LAP4-GFP expression, 3 h, at 10 µM, stronger effect = higher value
[5] = yeast AGP1-GFP level changes, GLN3 branch – cell-based, multiplex flow cytometry, S. cerevisiae, primary screen (AID 1887;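 active = GFP signal above the screen-wide mean plus 3 SD, that is over about 124.5% of the solvent control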;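 also: AGP1-GFP fusion strain of S. cerevisiae within a five-strain barcoded multiplex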); details: 3 h, at 10 µM, stronger effect = higher value
[6] = reduced mouse 2C T cell binding to pMHC/ICAM-1 vesicles – MLPCN validation set, flow cytometry, LFA-1/ICAM-1 modulator project, pilot screen (AID 2523;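 active = response below a set limit, under 55% cells CD8-positive and vesicle-bound, and CD8 cells' 90th-percentile brightness under 279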;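 as to vesicle binding response: mean PE anti-B7-1 fluorescence of CD8+ cells relative to row control; 100% = QL9-loaded vesicles with DMSO vehicle in the same plate row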); details: 2C mouse CD8+ T cells, at 7 µM, stronger effect = lower value; double positive events: measured here: CD8+/vesicle+ event percentage
[7] = target: Integrin beta-1 (Homo sapiens) + Integrin alpha-4 (Homo sapiens) (UniProt P13612+P05556); experiment: alpha4beta1 integrin LIBS antibody binding reduction – U937 cells, HUTS-21 mAb, flow cytometry, validation set, VLA-4 allosteric modulator project, pilot screen (AID 2674;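 active = inhibition above 50%, about 3 SD of the validation set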;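 also: antibody binding induced by the VLA-4 ligand LDV present at three times its Kd; 0% = LDV ligand with antibody and no compound and 100% = antibody without LDV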); details: HUTS-21 LIBS mAb binding, at 6.7 µM, stronger effect = higher value, binding induced by LDV ligand
[8] = calorie-restriction mimetic ROS inhibitors, yeast – validation compound set, pilot screen (AID 2706;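 active = superoxide response below 65% of plate, a cut near 3 SD across the whole screen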;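 also: yeast exposed to compound for one week at 30 degrees C before staining; 100% = mean of all compound wells on the same plate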); details: S. cerevisiae aging, superoxide DHE fluorescence; at 10 µM, stronger effect = lower value
[9] = target: Beta-adrenergic receptor kinase 1 (Homo sapiens) (UniProt P25098); experiment: GRK2 binders displacing RNA aptamer, biochemical, validation, human GRK2, bead flow cytometry (AID 488806;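 active = aptamer binding inhibition above 30%, about 3 SD of noise from non-fluorescent compounds; inactive = inhibition at or below 30%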); details: bead-bound GRK2, FAM-aptamer displacement, at 10 µM, stronger effect = higher value
[10] = target: AP-2 complex subunit beta (Homo sapiens) (UniProt P63010); experiment: beta-arrestin/AP2 interaction blockers – biochemical, validation set, GST-AP2 beads, flow cytometry, pilot screen (AID 504541;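 active = inhibition above 54%, about 3 SD of non-fluorescent compounds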;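 also: AP2 carries R879A mutation and is captured from E. coli lysate; bead-bound FITC arrestin peptide fluorescence measuring arrestin peptide binding to AP2; 0% = DMSO wells and 100% = excess unlabeled arrestin peptide control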); details: FITC arrestin peptide, at 10 µM, stronger effect = higher value, AP2 beta2 appendage fragment, R879A mutant
[11] = cytosolic pH regulators acting via V-ATPase – S. cerevisiae, pHLuorin, HTS validation (AID 504600; in the data active = response above about 15%;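 also: plate controls were DMSO for no effect and reference compound for full effect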); details: V-ATPase proton transport, at 10 µM, stronger effect = higher value
[12] = tested on: anti-desmoglein-3 scFv antibody binding to human DSG3; experiment: blockers of pathogenic pemphigus antibody–desmoglein-3 binding – biochemical, validation compound set, bead-based, flow cytometry, pilot screen (AID 588368;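 active = binding below the plate cutoff, the plate median minus 3 SD, with a reading above zero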;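 also: signal is the median channel fluorescence of bead-bound GFP antibody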); details: Protein G beads, DSG3-Fc, scFv-GFP binding, at 10 µM, stronger effect = lower value
[13] = Nile Red efflux blockade in pump-expressing yeast – validation compound set, multiplex, phenotypic, pilot screen (AID 588506;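 active = efflux inhibition above 0.42, the validation set average plus 4 SD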;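 also: Nile Red retained in cells so higher fluorescence means more efflux inhibition; 0 = negative control wells and 1 = enniatin B 25 µM full block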); details: S. cerevisiae pump-expressing triplex, Nile Red efflux flow cytometry; at 10 µM; stronger effect = higher value; the pumps come from Candida albicans
[14] = target: ATP-binding cassette sub-family B member 6 (Homo sapiens) (UniProt Q9NP58); experiment: blockers of ABCB6-driven porphyrin uptake – K562-ABCB6 cells, flow cytometry, validation set, pilot screen (AID 588550); details: K562-ABCB6 porphyrin accumulation, 1 h, at 10 µM, stronger effect = higher value;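 also: 0% = DMSO wells and 100% = benzethonium chloride 70 µM positive control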
[15] = AML differentiation inducers, ER-HoxA9 marrow cells – cell-based, GFP/MAC1 double positive, flow cytometry, validation set, primary screen (AID 588685;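 active = differentiation response of at least 50%, scaled between solvent and reference control, from cells with both markers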;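 also: compound exposure lasts four days before antibody staining and flow analysis; 0% = DMSO wells and 100% = 5 µM fulvestrant positive control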); details: stronger effect = higher value, normalized: vehicle 0, fulvestrant 100
[16] = target: Beta-2 adrenergic receptor (Homo sapiens) (UniProt P07550); experiment: agonist-induced loss of surface beta2AR – cell-based, FAP fluorogen, flow cytometry, validation set, pilot screen (AID 504459;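 active = percent response above 42, roughly 3 SD of non-fluorescent test compounds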;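 also: agonist-driven loss of surface beta2AR via internalization measured by FAP dye flow cytometry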); details: Am2.2-beta2AR cells, at 10 µM, stronger effect = higher value
Sequence of Beta-2 adrenergic receptor (Homo sapiens) (P07550 whole entry, looked up): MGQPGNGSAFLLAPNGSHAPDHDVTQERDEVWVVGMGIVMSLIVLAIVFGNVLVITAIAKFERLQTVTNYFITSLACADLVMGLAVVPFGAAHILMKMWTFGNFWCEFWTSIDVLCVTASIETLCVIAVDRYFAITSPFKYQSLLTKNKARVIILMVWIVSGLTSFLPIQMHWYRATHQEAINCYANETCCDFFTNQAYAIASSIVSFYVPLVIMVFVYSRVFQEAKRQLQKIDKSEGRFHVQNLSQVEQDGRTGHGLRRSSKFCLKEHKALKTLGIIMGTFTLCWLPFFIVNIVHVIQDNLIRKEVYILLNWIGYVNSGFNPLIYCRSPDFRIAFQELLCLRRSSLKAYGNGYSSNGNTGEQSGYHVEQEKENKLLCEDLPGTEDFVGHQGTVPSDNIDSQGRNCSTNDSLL

Sequence of Integrin beta-1 (Homo sapiens) + Integrin alpha-4 (Homo sapiens) (P05556 whole entry, looked up): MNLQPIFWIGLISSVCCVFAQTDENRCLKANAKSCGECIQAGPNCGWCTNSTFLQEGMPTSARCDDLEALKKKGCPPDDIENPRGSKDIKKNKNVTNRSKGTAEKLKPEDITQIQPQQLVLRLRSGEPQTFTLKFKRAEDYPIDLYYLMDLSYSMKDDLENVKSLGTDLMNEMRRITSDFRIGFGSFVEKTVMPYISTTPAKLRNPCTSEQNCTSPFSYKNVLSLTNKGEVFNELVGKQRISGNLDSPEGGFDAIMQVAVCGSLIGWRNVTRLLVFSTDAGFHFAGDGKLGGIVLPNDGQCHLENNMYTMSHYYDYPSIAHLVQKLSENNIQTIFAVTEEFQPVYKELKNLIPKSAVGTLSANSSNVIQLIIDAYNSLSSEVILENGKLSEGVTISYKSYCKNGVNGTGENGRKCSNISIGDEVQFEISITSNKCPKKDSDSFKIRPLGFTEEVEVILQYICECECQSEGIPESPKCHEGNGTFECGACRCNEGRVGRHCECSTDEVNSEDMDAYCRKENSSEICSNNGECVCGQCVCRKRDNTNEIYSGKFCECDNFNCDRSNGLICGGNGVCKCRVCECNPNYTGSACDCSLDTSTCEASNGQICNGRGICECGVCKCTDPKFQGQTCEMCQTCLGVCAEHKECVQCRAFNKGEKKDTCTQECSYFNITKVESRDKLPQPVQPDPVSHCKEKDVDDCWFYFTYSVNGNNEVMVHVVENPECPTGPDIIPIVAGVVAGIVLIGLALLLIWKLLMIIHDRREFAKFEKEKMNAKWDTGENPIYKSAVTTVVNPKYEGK
Sequence of Integrin beta-1 (Homo sapiens) + Integrin alpha-4 (Homo sapiens) (P13612 whole entry, looked up): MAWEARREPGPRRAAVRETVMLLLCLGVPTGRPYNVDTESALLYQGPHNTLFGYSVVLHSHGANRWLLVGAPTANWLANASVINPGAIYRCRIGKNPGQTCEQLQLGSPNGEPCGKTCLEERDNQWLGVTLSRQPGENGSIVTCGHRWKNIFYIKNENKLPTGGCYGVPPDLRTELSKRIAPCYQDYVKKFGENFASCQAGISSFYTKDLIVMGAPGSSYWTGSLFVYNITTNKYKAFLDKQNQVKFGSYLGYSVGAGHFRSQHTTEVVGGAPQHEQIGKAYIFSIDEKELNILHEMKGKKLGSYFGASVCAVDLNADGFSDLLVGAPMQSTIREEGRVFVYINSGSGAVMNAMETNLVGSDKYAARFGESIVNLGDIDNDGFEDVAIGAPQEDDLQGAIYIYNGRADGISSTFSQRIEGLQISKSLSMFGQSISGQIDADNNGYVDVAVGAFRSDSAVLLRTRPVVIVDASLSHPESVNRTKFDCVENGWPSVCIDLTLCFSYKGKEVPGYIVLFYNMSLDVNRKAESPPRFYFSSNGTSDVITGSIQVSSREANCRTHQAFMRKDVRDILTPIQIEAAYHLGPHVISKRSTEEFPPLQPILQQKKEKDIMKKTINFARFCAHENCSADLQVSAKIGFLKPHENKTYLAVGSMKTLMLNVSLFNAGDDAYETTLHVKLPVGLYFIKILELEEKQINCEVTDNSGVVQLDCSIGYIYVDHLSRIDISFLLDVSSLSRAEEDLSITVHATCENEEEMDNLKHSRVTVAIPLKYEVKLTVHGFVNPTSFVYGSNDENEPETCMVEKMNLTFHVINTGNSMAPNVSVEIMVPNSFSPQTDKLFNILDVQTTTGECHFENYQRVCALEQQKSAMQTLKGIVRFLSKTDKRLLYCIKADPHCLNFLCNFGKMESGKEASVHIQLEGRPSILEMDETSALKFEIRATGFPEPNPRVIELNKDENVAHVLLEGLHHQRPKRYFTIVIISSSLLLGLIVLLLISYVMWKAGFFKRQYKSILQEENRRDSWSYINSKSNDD
Sequence of ATP-binding cassette sub-family B member 6 (Homo sapiens) (Q9NP58 whole entry, looked up): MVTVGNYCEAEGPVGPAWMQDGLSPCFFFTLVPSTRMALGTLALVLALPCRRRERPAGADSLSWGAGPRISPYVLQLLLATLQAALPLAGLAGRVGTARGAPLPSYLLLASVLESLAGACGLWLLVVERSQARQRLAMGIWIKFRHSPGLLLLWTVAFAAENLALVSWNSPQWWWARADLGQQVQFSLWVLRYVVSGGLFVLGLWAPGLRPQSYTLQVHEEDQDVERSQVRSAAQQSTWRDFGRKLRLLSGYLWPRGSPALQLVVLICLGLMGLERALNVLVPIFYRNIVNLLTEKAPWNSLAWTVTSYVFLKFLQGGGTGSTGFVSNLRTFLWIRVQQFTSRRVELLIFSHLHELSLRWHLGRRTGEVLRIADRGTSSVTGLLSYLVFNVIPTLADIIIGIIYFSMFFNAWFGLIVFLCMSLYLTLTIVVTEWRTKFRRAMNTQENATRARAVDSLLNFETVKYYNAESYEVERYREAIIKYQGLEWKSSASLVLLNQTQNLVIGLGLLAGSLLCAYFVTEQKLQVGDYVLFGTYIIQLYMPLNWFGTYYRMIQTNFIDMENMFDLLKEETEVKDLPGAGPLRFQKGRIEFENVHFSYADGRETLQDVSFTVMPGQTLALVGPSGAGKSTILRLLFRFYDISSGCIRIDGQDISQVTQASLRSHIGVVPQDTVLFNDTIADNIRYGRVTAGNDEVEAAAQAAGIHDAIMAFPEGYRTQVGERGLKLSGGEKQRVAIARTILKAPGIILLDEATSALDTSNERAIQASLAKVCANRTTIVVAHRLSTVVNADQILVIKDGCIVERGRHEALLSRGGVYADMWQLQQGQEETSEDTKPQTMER
Sequence of AP-2 complex subunit beta (Homo sapiens) (P63010 whole entry, looked up, the tested form may be a part, one chain of several): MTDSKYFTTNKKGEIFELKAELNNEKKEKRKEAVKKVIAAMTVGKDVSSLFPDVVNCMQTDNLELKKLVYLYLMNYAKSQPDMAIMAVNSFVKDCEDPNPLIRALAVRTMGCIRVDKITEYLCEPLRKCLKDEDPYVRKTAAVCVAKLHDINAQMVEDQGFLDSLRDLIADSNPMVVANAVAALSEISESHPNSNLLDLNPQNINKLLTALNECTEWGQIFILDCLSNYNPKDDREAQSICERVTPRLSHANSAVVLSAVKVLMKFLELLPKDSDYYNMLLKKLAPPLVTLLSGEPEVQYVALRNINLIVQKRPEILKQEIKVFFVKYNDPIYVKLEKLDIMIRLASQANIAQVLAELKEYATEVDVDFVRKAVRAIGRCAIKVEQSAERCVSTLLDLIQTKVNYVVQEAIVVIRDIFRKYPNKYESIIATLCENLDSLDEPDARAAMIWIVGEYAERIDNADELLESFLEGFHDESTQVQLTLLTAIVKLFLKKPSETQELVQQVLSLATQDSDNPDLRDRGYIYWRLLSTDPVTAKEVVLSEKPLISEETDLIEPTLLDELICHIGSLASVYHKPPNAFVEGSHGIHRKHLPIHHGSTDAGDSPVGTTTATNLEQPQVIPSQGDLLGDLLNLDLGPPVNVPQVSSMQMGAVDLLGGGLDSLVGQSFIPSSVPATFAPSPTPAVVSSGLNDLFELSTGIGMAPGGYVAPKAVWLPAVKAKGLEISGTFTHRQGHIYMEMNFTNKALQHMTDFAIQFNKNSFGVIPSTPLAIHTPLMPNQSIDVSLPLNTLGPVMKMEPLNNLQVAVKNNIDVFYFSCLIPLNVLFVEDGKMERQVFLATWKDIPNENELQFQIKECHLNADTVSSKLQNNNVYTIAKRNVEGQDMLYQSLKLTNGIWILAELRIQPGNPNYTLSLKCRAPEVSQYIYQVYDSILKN
Sequence of Beta-adrenergic receptor kinase 1 (Homo sapiens) (P25098 whole entry, looked up): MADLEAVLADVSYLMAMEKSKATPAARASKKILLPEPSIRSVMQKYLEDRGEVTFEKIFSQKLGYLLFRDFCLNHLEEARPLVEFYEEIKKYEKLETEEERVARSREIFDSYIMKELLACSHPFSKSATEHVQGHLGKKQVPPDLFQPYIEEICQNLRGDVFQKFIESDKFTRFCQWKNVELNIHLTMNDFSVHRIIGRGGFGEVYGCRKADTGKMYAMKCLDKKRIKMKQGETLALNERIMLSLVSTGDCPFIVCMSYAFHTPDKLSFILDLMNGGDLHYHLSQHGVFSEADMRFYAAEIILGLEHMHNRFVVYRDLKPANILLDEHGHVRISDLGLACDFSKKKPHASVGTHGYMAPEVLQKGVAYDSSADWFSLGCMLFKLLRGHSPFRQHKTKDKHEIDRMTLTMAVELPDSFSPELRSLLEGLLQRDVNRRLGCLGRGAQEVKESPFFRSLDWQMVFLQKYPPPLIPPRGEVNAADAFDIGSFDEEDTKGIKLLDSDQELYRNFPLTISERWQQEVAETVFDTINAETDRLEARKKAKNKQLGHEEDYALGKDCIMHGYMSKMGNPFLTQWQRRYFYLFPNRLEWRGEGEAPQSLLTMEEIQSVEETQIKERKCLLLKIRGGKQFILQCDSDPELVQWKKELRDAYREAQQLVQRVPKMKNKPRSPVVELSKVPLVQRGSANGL

O=C(CCCN1CC=C(n2c(=O)[nH]c3ccccc32)CC1)c1ccc(F)cc1
63%: double positive events [6]
inactive: percent of DMSO control GFP [1] 98.1% | GFP response vs DMSO [2] 95.9% | percent response of DMSO control [3] 106% | GFP response vs DMSO [4] 93.3% | GFP response, % of DMSO [5] 97.2% | vesicle binding response [6] 237% | inhibition [7] 5.36% | superoxide response (% of plate) [8] 97.2% | aptamer binding inhibition [9] -3% | inhibition [10] -14.3% | response [11] -6.07% | binding (% of control) [12] 104% | efflux inhibition (fraction of control) [13] -0.05 | inhibition [14] 6% | differentiation response [15] -19.6%

CCOc1ccc(CCn2c(-c3ccco3)nc3ccccc3c2=O)cc1OCC
62.6%: double positive events [6]
inactive: percent of DMSO control GFP [1] 100% | GFP response vs DMSO [2] 106% | percent response of DMSO control [3] 94.2% | GFP response vs DMSO [4] 92.7% | GFP response, % of DMSO [5] 92.6% | vesicle binding response [6] 258% | inhibition [7] -18.1% | aptamer binding inhibition [9] 1% | response [16] 2.8% | inhibition [10] 3.57% | response [11] -0.47% | binding (% of control) [12] 91.2% | efflux inhibition (fraction of control) [13] 0.27 | inhibition [14] 20% | differentiation response [15] 0.24%

C/C(=N\N=C1\NC(=O)C(CC(=O)Nc2ccc(Cl)cc2)S1)c1ccco1 (stereo not given)
inactive: percent of DMSO control GFP [1] 105% | GFP response vs DMSO [2] 101% | percent response of DMSO control [3] 104% | GFP response vs DMSO [4] 91.3% | GFP response, % of DMSO [5] 99.1% | vesicle binding response [6] 112% | inhibition [7] -17% | superoxide response (% of plate) [8] 101% | aptamer binding inhibition [9] 16% | inhibition [10] 3.65% | response [11] -0.13% | binding (% of control) [12] 94.4% | efflux inhibition (fraction of control) [13] 0.22 | inhibition [14] 8% | differentiation response [15] 0%
54.2%: double positive events [6]

CC1(C)OC2OC(C(=O)N/N=C/c3ccccc3F)C3OC(C)(C)OC3C2O1 (stereo not given)
53.1%: double positive events [6]
inactive: percent of DMSO control GFP [1] 100% | GFP response vs DMSO [2] 106% | percent response of DMSO control [3] 97.9% | GFP response vs DMSO [4] 101% | GFP response, % of DMSO [5] 101% | vesicle binding response [6] 164% | inhibition [7] 12.8% | superoxide response (% of plate) [8] 103% | aptamer binding inhibition [9] 1% | inhibition [10] 0.54% | response [11] 1.25% | binding (% of control) [12] 96.5% | inhibition [14] 9% | differentiation response [15] -13.1%
active: efflux inhibition (fraction of control) [13] 0.52

CN(C)CCOC(C)(c1ccccc1)c1ccccn1 (stereo not given)
63.3%: double positive events [6]
inactive: percent of DMSO control GFP [1] 100% | GFP response vs DMSO [2] 104% | percent response of DMSO control [3] 93.1% | GFP response vs DMSO [4] 83.5% | GFP response, % of DMSO [5] 93.7% | vesicle binding response [6] 129% | inhibition [7] -1.49% | aptamer binding inhibition [9] 2% | response [16] 2.25% | inhibition [10] 13.9% | response [11] -1.19% | binding (% of control) [12] 106% | inhibition [14] 6% | differentiation response [15] 13.9%
active: efflux inhibition (fraction of control) [13] 0.74

CC(=O)Nc1nc(CCC(C)C)cc2c1c(=O)oc1ccccc12
60.5%: double positive events [6]
inactive: percent of DMSO control GFP [1] 102% | GFP response vs DMSO [2] 98.3% | percent response of DMSO control [3] 100% | GFP response vs DMSO [4] 96% | GFP response, % of DMSO [5] 88.6% | vesicle binding response [6] 77.6% | inhibition [7] 1.62% | aptamer binding inhibition [9] 0% | response [16] -19.1% | inhibition [10] 2.41% | response [11] 0.7% | binding (% of control) [12] 75.5% | efflux inhibition (fraction of control) [13] 0.39 | inhibition [14] -8% | differentiation response [15] 16.9%

CC(C)(C)OC(=O)N1CCCC1C(=O)NC(Cc1ccccc1)C(=O)O (stereo not drawn) (Boc-Pro-Phe-OH; configuration not given here)
inactive: percent of DMSO control GFP [1] 101% | GFP response vs DMSO [2] 98.9% | percent response of DMSO control [3] 104% | GFP response vs DMSO [4] 104% | GFP response, % of DMSO [5] 102% | vesicle binding response [6] 186% | inhibition [7] 13.8% | superoxide response (% of plate) [8] 92.5% | aptamer binding inhibition [9] -1% | inhibition [10] 9.73% | response [11] 4.48% | binding (% of control) [12] 101% | efflux inhibition (fraction of control) [13] 0.22 | inhibition [14] 10% | differentiation response [15] 7.87%
61.4%: double positive events [6]

CN(CCc1cnn(C)c1)Cc1nc(CC2CC2)no1
inactive: percent of DMSO control GFP [1] 101% | GFP response vs DMSO [2] 101% | percent response of DMSO control [3] 110% | GFP response vs DMSO [4] 105% | GFP response, % of DMSO [5] 105% | vesicle binding response [6] 194% | inhibition [7] -11.4% | superoxide response (% of plate) [8] 106% | aptamer binding inhibition [9] 2% | inhibition [10] 23.6% | response [11] -2.33% | binding (% of control) [12] 104% | efflux inhibition (fraction of control) [13] -0.16 | inhibition [14] 8% | differentiation response [15] -9.89%
58.1%: double positive events [6]

CC/C(=C1/C(=O)CC(C)(C)C(C(=O)OC)C1=O)N1CCCC1 (stereo not given)
active: efflux inhibition (fraction of control) [13] 0.99
63%: double positive events [6]
inactive: percent of DMSO control GFP [1] 103% | GFP response vs DMSO [2] 96.2% | percent response of DMSO control [3] 83.8% | GFP response vs DMSO [4] 83.5% | GFP response, % of DMSO [5] 88.9% | vesicle binding response [6] 174% | inhibition [7] 6.81% | aptamer binding inhibition [9] 3% | response [16] -0.83% | inhibition [10] -0.06% | response [11] 3.5% | binding (% of control) [12] 96.6% | inhibition [14] 11% | differentiation response [15] 34.5%

CC#C[C@]1(O)CC[C@H]2[C@@H]3CCC4=CC(=O)CCC4=C3[C@@H](c3ccc(N(C)C)cc3)C[C@@]21C
inactive: percent of DMSO control GFP [1] 103% | GFP response vs DMSO [2] 103% | percent response of DMSO control [3] 110% | GFP response vs DMSO [4] 87.3% | GFP response, % of DMSO [5] 102% | vesicle binding response [6] 187% | inhibition [7] -10.5% | superoxide response (% of plate) [8] 94.9% | aptamer binding inhibition [9] 9% | inhibition [10] 25.2% | response [11] 0.03% | binding (% of control) [12] 94.6% | efflux inhibition (fraction of control) [13] -0.16 | inhibition [14] 3% | differentiation response [15] -16.4%
56.3%: double positive events [6]
